From PubChem
This is a sample that favours compounds with a hit; in the whole collection about 12% have one here.
Sm TGR inh – S. mansoni TGR enzyme inhibition; Potency, µM (highest dose often 114 µM), for the others: at the highest dose activity change, negative = inhibition, hits mostly inhibitors; actives 3% (n = 360,000); Q962Y6; purified TGR, DTNB reduction, TNB absorbance 405 nm; AID 485364; further: on the % scale 0 is the no-effect control and ±100 the full control effect; nearly all actives have a fitted effect of over 60% in size
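TGR 20 nM + NADPH 100 uM (dispensed conc.), cpd preinc 15 min RT; start with NADPH (500 uM addition) then DTNB (15 mM addition). Kinetic TNB absorbance, 405 nm filter. Four-parameter Hill fit across titration.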
Pf growth 48h – inhibits P. falciparum growth in the first generation, 48 h. P. falciparum luciferase growth in erythrocytes, 48 h. Potency, µM (series often up to 28.7 µM), without a hit: top-dose activity change, negative = inhibition, actives largely listed as inhibitors. actives 5.9% (n = 310,000); further: on the % scale 0 is the no-effect control and ±100 the full control effect
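Luciferase-expressing P. falciparum in infected erythrocytes (2% hematocrit, 0.1% parasitemia final) in RPMI 1640/0.5% Albumax were exposed to compound for 48 hours at 37 C, 5% CO2; growth read as luminescence.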
SARS PLP yeast – SARS-CoV PLP inhibition in yeast. S. cerevisiae expressing SARS-CoV PLpro, growth rescue. Potency, µM (highest dose often 32.9 µM), without a hit: at the top dose activity, positive = growth rescue, usual class: activators. actives 0.19% (n = 330,000); calls by dose curve; further: 0% is about no effect; nearly all actives have a fitted effect of over 55% in size
Pf growth 96h – inhibits malaria parasite growth, 96 h; Potency, µM (top dose mostly 28.7 µM), inactives show top-dose activity change, negative = inhibition, actives largely listed as inhibitors; P. falciparum luciferase reporter growth, 96 h; actives 6.9% (n = 320,000); further: on the % scale 0 is the no-effect control and ±100 the full control effect
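P. falciparum expressing integrated firefly luciferase grown in erythrocytes (2% hematocrit, 0.05% parasitemia final) with compounds for 96 hours at 37 C, 5% CO2. Growth inhibition read as loss of luminescence after adding luciferase detection reagent.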
Numbers without * were called inactive; ? = inconclusive; . = no result shown; [ ] = remark or other dose. Unless noted, the call rests on the fitted dose curve; in most records, active means well fitted curve in the direction sought with a large enough effect; inconclusive means small, poorly fitted or top-dose-only effect, or another doubt; inactive means no such curve, though single readings can be large; an effect the other way counts as inactive or inconclusive. Potency means the concentration at half of the fitted maximal effect.

SMILES	Sm TGR inh	Pf growth 48h	SARS PLP yeast	Pf growth 96h
O=C(N1CCOCC1)N1CCN(S(=O)(=O)N2CCCCC2)CC1	2%	12%	7%	4.1µM*
Cc1ccc(Cl)cc1NC(=O)Nc1cn(CC(C)C)c(=O)c2ccccc12	3%	.	.	.
CCOC(=O)C1=C(c2ccccc2)Nc2nc(C)nn2C1c1cccc(OC)c1OC (centres undefined)	4%	12µM*	3%	9.3µM*
O=C(C1=C[C@H](c2csc3ccccc23)C[C@H](OCCCCO)O1)N1CCN(Cc2ccc3c(c2)OCO3)CC1	12%	2.3µM*	-1%	1.5µM*
Cc1ccc(S(=O)(=O)N2C(=O)C(C)SC2=Nc2ccccc2)cc1 (centres undefined)	4%	8%	-22%	0%
N#Cc1ccc(NC(=S)Nc2ccccc2)cc1	45µM*	-13%	-3%	1%
COc1cc2ccccc2cc1C(=O)N1CCCC(C(F)(F)F)C1 (centres undefined)	-6%	0.52µM*	-2%	0.47µM*
Cc1nn(-c2ccccc2)c(C)c1NC(=O)COC(=O)Cc1ccccc1F	5%	-8%	-6%	23%
CC(C)N(C(=O)COC(=O)[C@@H]1CC(O)CN1S(=O)(=O)c1ccc(C(C)(C)C)cc1)C(C)C (some centres undefined)	0%	4.1µM*	3%	6.6µM*
Cc1ccccc1Cn1c(C)c(CNCCCc2ccccc2)c(C(=O)O)c1C	-3%	.	.	.
O=C(COC(=O)C1=COCCO1)NCc1ccc(F)cc1	8%	?	3%	37%
CCn1nc(C)c(C(=O)Nc2cc(Oc3cc(C)cc(C)c3)cc([N+](=O)[O-])c2)c1C	3%	?	-13%	12µM*
Cn1c(SCC(=O)Nc2ccc3nc(SCC(=O)N4CCCC4)sc3c2)nnc1-c1ccc(N)cc1	-18%	.	-2%	1.3µM*
Cc1ccc(S(=O)(=O)Cc2ccc(C(=O)N3CCN(Cc4ccccc4)CC3)o2)cc1	35µM*	?	-8%	-14%
COc1ccc(NC(=O)C2CC(=O)N(C)C(=Nc3ccc4c(c3)OCO4)S2)cc1 (centres undefined)	-9%	10µM*	3%	?
O=C(COC(=O)/C=C/c1ccco1)Nc1cc(S(=O)(=O)N2CCOCC2)ccc1Cl	.	.	-4%	.
O=C(/C=C/c1ccc(Br)o1)OCc1ccccc1	22µM*	8%	-9%	.
COc1ccc(OCCN(C)Cc2ccccc2)cc1	-2%	28%	1%	-46%
CCOc1ccc(C(=O)NCc2ccc3c(c2)CCN3C(=O)c2ccc(Cl)cc2)cc1	10%	.	.	.
Cc1ccc(S(=O)(=O)/N=C2\C=C(Nc3ccc(O)cc3)C(=O)c3ccccc32)cc1	.	.	-1%	.
O=C(CNC(=O)c1cncc(Br)c1)Nc1ccc(F)c(F)c1F	6%	28%	-1%	31%
CC1CC(C)CN(C(=O)c2cc(S(=O)(=O)N3CCCCC3)ccc2Cl)C1 (centres undefined)	-1%	?	-1%	-21%
Cn1c2ccc(F)cc2c2nnc(SCCN3CCOCC3)nc21	-24%	3%	0%	8%
O=C(c1ccc(C#CC2(O)CCCCC2)cc1)N1CCN(Cc2ccccc2)CC1	-3%	?	8%	10µM*
Cc1coc2cc3oc(=O)c(CCC(=O)NCCCn4ccnc4)c(C)c3cc12	5%	-12%	3%	10µM*
SMILES	Sm TGR inh	Pf growth 48h	SARS PLP yeast	Pf growth 96h
COc1ccc(C(=O)NC(=S)N(C)C2CCCCC2)cc1Br	-12%	?	.	3.7µM*
CNC(=S)N(Cc1ccc(OC)cc1)C1CC(=O)N(c2ccc(OC)cc2)C1=O (centres undefined)	4%	-22%	-16%	?
COC(=O)C1(C)NC(=O)c2ccccc2N1 (centres undefined)	4%	-1%	3%	13µM*
COc1cccc(C(=O)NCC(c2ccco2)N2CCc3ccccc3C2)c1 (centres undefined)	4%	?	3%	-21%
CCC1=NN2C(=N)/C(=C/c3ccc(OS(=O)(=O)c4ccccc4)cc3)C(=O)N=C2S1	-4%	?	-4%	?
Cc1noc(C)c1C(=O)N(C)CC(=O)Nc1ccc(F)c(F)c1F	0%	11%	-1%	3%
Cc1nc2c(c(C)nn2-c2ccccc2)c(C)c1CCC(=O)Nc1ccc(CN2CCCC2)cc1	-1%	?	-1%	2.1µM*
CCC(C)C(=O)OC1CCC=C2C=CC(C)C(CCC3CC(O)CC(=O)O3)[C@@H]21 (some centres undefined)	.	-2%	.	1%
CC(CNC(=O)CCS(=O)(=O)c1ccc2c(c1)NC(=O)CO2)c1ccccc1 (centres undefined)	-4%	9%	-3%	?
COc1cc(NC(=O)c2noc3c2CCc2ccccc2-3)cc(OC)c1OC	1%	.	.	.
O=C(NCc1ccccn1)C(=O)NCC1OCCN1S(=O)(=O)c1ccc(F)cc1 (centres undefined)	-23%	1%	-2%	2%
COc1cc(OC)cc(C(=O)NCC2CCCN(Cc3ccc(SC)cc3)C2)c1 (centres undefined)	-11%	0%	-3%	?
Cc1cc(C)c2cc(C#N)c(N3CCCC3)nc2c1	-35%	-5%	-3%	10µM*
CCOc1ccc(NC(=O)CN(C)C(=O)CC2CCCC2)cc1OCC	0%	?	-1%	13µM*
CCOc1ccc(Br)cc1CNCCN1CCOCC1	3%	-25%	-6%	12µM*
CCn1c(=O)c2cc(C(=O)Nc3cc(C)c(Cl)cc3OC)sc2c2ccccc21	40%	.	.	.
COc1ccc(C)cc1S(=O)(=O)N(C)CC(=O)N1CCCC1	4%	7%	-7%	12µM*
COc1ccc(NC(=O)CSc2nnc(-c3nonc3NC(C)=O)n2C)cc1Cl	2%	.	.	.
COc1ccc(NC(=O)CSc2oc(-c3ccco3)nc2S(=O)(=O)c2ccc(Br)cc2)c(OC)c1	-25%	.	.	.
Cc1nc2ccccc2nc1OCC(=O)Nc1cc(C(F)(F)F)ccc1N1CCOCC1	-1%	12µM*	-4%	6%
